Experimental data published in PubChem BioAssay AID1117359 (Southern Research Institute, 2015).
Among all 1,500 compounds or so, about 460 (31%) were called active. Not all results are given here. Results with a measured potency or affinity are listed apart. Unmarked numbers belong to inactive results.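 Rule for the calls: active = viability at or below 80% at any tested concentration, marking the compound as toxic; inactive = the rest.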

Assay: THP-1 cell cytotoxicity, dose response, cytotoxicity control for Vif-APOBEC3G degradation inhibitor project, THP-1 cells (AID 1117359)
Settings: THP-1 viability, CellTiter-Glo luminescence, 72 h; series mostly up to 40 µM; viability: at the top concentration

SMILES | viability | outcome
COc1ccc(CC(=O)Oc2ccc(F)c(F)c2)cc1S(=O)(=O)N1CCOCC1 | 95.9% | –
O=C(NCc1ccc(F)cc1)C1CCC(CNc2c(N3CCCCC3)c(=O)c2=O)CC1 (stereo not given) | 94.3% | –
Cc1ccc(C)c(OCCC(=O)Nc2ccccc2C(=O)NC2CC2)c1 | 90% | –
CCC(CC)NC(=O)Nc1ccc(F)cc1F | 94.3% | –
CS(=O)(=O)N(C(=O)NC(=O)NC1CCS(=O)(=O)C1)C1CCCCC1 (stereo not given) | 83.4% | –
O=C(CNS(=O)(=O)c1ccc2ccccc2c1)Nc1ccc(F)c(F)c1F | 103% | –
CC(C)(C)NC(=O)CSc1nnc(-c2ccccn2)n1Cc1ccccc1 | 98.6% | –
COc1ccc(OC)c(NC(=O)COC(=O)c2ccc(OC)c(S(=O)(=O)N3CCOCC3)c2)c1 | 113% | –
COc1ccc(NC(=O)c2ccc(S(=O)(=O)N3CCOCC3)o2)cc1 | 115% | –
CC(=O)Nc1ccc2c(c1)Cc1cc(N3C(=O)C=CC3=O)ccc1-2 | 88.1% | –
NC(=O)C1CCCN(CC(=O)Nc2ccccc2C(=O)NC2CC2)C1 (stereo not given) | 108% | –
COC(=O)Cc1cc(=O)n(-c2nc3ccccc3[nH]2)[nH]1 | 93.6% | –
CC(=O)OCCCNc1cc(Sc2nc3ccccc3s2)c2nonc2c1[N+](=O)[O-] | 102% | –
CCCC(NCC(=O)Nc1ccccc1C(=O)NC1CC1)c1ccccc1 (stereo not given) | 83.8% | –
Cc1ccc(-n2nc(C)c3c(C)c(CCC(=O)O)c(C)nc32)cc1 | 95.3% | –
CCN(CC)CCCNC(=O)CSc1nc(-c2cccs2)cc(C(F)(F)F)n1 | 93.7% | –
COCCn1c(N)c(N(Cc2ccccc2)C(=O)C2CCCCC2)c(=O)[nH]c1=O | 95.3% | –
O=C(O)c1ccc(NS(=O)(=O)c2cccc(C(=O)Nc3ccc([N+](=O)[O-])cc3)c2)cc1 | 109% | –
O=C(CSCc1ccc(Br)cc1)NC1CC1 | 89.4% | –
CC(c1ccccc1)N(C)CC(=O)NC(=O)NCCC1=CCCCC1 (stereo not given) | 82% | –
COC(=O)c1ccc(NC(=O)COc2cccc(-n3cnnn3)c2)cc1 | 94.6% | –
CCOC(=O)C/C(C)=N\Nc1ccc([N+](=O)[O-])cc1[N+](=O)[O-] | 105% | –

SMILES | viability | outcome
CCOC(=O)c1csc(N)c1-c1ccc([N+](=O)[O-])cc1 | 84.2% | –
CCOc1ccccc1NC(=O)CCS(=O)(=O)c1ccc(Br)cc1 | 91.6% | –
CC(=O)N1CCN(c2nc(-c3ccco3)c3c(c2C#N)CC(C)(C)SC3)CC1 | 91.1% | –
CC1CCCN(Cc2c(O)ccc3c2O/C(=C\c2ccco2)C3=O)C1 (stereo not given) | 88.4% | –
COc1cccc(-c2nc(-c3cccs3)no2)c1 | 84% | –
COc1ccc(C(C)=O)cc1CN1C(=O)NC2(CCCC2)C1=O | 113% | –
O=C(O)C1Nc2c(Cl)cc(Cl)cc2C2C=CCC12 (stereo not given) | 98.9% | –
Cc1ncc(CO)c(/C=N/NC(=O)c2cc(O)c(O)c(O)c2)c1O | 91.7% | –
COc1ccc(C(=O)N/N=C/c2cccnc2)cc1 | 91.2% | –
CCOC(=O)c1nn(-c2ccc(Cl)cc2Cl)c(=N)c(C#N)c1C | 91.6% | –
CSc1ncccc1C(=O)NCc1nnc2ccccn12 | 85.7% | –
COC(=O)C1=C(C)NC(=O)NC1c1ccc2c(c1)OCO2 (stereo not given) | 86.2% | –
Cc1cc(C)n2nc(SC(C)C(=O)N3CCCC3)nc2n1 (stereo not given) | 89.7% | –
O=C(COC(=O)c1ccccc1Br)Nc1nnc(-c2ccccc2)o1 | 101% | –
O=C(Nc1ccc(F)cc1F)c1noc2c1CCC2 | 95.5% | –
CCOc1cccc(=O)c2c(C)n(C)c(C)c12 | 86.7% | –
CCOC(=O)Cn1nc(-c2ccccc2)c2cnc3ccc(C)cc3c21 | 104% | –
COc1ccc(/C=C/C(=O)NC(=S)Nc2ccccn2)cc1 | 99.5% | –
C[C@@H]1CCCCO[C@H](CN(C)C(=O)c2ccccc2)[C@@H](C)CN([C@H](C)CO)C(=O)c2cc(NC(=O)NC3CCCCC3)ccc2O1 | 81.3% | –
COc1cccc(/C=N/n2c(-c3cc(C)[nH]n3)n[nH]c2=S)c1 | 95% | –
CS(=O)(=O)N1CCCCC1CCN1CCCCC1 (stereo not given) | 96.8% | –
CCOC(=O)COn1c(=O)c(-c2ccc(Cl)cc2)[n+]([O-])c2ccccc21 | 112% | –

SMILES | viability | outcome
CCOC(=O)c1cccc2c(=O)c(C(=O)c3ccc(Cl)cc3)c(C(=O)OC)[nH]c12 | 97.6% | –
CNC(=O)C(=O)N/N=C/c1cccnc1 | 81.3% | –
COc1cccc(CN2CCSCC2)c1 | 91.3% | –
CCNC(=S)Nc1cccc(S(=O)(=O)NC2=NCCC2)c1 | 101% | –
CC(=O)NCCn1c(SCC(=O)Nc2ccc(C)cc2)nc2ccccc2c1=O | 89.7% | –
CC(=O)N1CCN(c2ccc(NCc3ccc(F)cc3)cc2)CC1 | 95.9% | –
CCC(NC(=O)Nc1ccc(O)cc1)(C(F)(F)F)C(F)(F)F | 96% | –
O=C1/C(=C/c2ccco2)SC(=S)N1c1cccnc1 | 100% | –
O=S(=O)(O)c1cc(O)c2c(O)c(N=Nc3cc(Cl)ccc3O)c(S(=O)(=O)O)cc2c1 | 87.5% | –
Cc1ccccc1OCCC(=O)Nc1ccccc1C(=O)NC1CC1 | 84.7% | –
CC(=O)Nc1ccc(OCC(=O)N2CCc3ccccc3C2)cc1 | 112% | –
O=C(Nc1nnc(SCc2c(Cl)cccc2Cl)s1)c1cccc([N+](=O)[O-])c1 | 97.1% | –
Cc1ccc(N2CC(NC(=O)N3CCN(C(=O)c4ccco4)CC3)CC2=O)cc1 (stereo not given) | 85.7% | –
O=C(OCC(=O)N1CCN(C(=O)c2ccco2)CC1)c1cc(-c2ccco2)nc2ccccc12 | 86.7% | –
COc1cccc(CN2CCNC(=O)C2CC(=O)NCCn2nc(C)cc2C)c1OC (stereo not given) | 93.5% | –
Cc1ccccc1C(=O)NCC(=O)OC(C)C(=O)NC(C)CCc1ccccc1 (stereo not given) | 106% | –
c1ccc(CSc2nnc(-c3ccco3)c(-c3ccco3)n2)cc1 | 83.8% | –
O=C(Nc1nc(-c2ccco2)c(-c2ccco2)s1)C1CCC1 | 99.6% | –
CC(C)C[C@H](NC(=O)c1nc[nH]c1C(=O)N1CCN(c2ccccc2)CC1)C(=O)OC(C)(C)C | 85.4% | –
O=C(c1ccc2c(c1)[nH]c(=S)n1c3ccccc3nc21)N1CCN(c2cccc(Cl)c2)CC1 | 83.2% | –
Cc1cccc(N2CCN(CC(O)COc3ccc(Cl)cc3)CC2)c1 (stereo not given) | 96.6% | –
COc1ccccc1N1CCN(C(=O)C(F)F)CC1 | 90% | –

SMILES | viability | outcome
COc1cccc(=O)c2c(C)n(-c3ccc(C(=O)O)cc3)c(C)c12 | 105% | –
COc1cc(C(=O)Nc2ccc(N3CCCS3(=O)=O)cc2)c([N+](=O)[O-])cc1OC | 95.8% | –
CC(C)Cc1cc(C(=O)Nc2cccc(O)c2)no1 | 85.4% | –
COc1ccc(S(=O)(=O)N2CCOC2CNC(=O)C(=O)NCc2ccccn2)cc1 (stereo not given) | 80.3% | –
Cc1csc(=O)n1CC(=O)OCC(=O)c1ccc(Br)cc1 | 110% | –
O=C(O)/C=C/C(=O)NNc1ncnc2ccccc12 | 93.2% | –
C=CCn1c(SCC(=O)c2c(N)n(C)c(=O)n(C)c2=O)nnc1-c1ccccc1F | 80.2% | –
COc1ccc(CNc2nc3ccccc3n2C)c(O)c1 | 81.6% | –
COc1ccc2c(=O)c3c(=O)n(-c4ccc(C)cc4)c(-c4ccccc4)nc3oc2c1 | 105% | –
O=[N+]([O-])c1ccc(N/N=C/c2ccc(O)c(O)c2O)c(S(=O)(=O)N2CCOCC2)c1 | 88.3% | –
Cc1nnc(SCC(=O)N2CCN(c3ccccc3)CC2)n1C1CC1 | 111% | –
CCOC(CCNC(=O)c1cn(C)c(=O)c2c1c1ccccc1n2C)OCC | 87.9% | –
O=CN/C=C/c1cc(O)ccc1O | 93.7% | –
Oc1ccc(/C=C/c2cnccn2)cc1 | 103% | –
CC1CN(C(=O)COC(=O)Cc2ccc(Cl)cc2)CC(C)O1 (stereo not given) | 95.3% | –
CCN(CC(=O)Nc1c(F)cccc1F)C(=O)CSC(=S)N1CCCC1 | 106% | –
O=c1[nH]c2ccccc2c(O)c1-[n+]1ccccc1 | 105% | –
CCc1ccc2c(CN3CCC(C(=O)OC)CC3)cc(=O)oc2c1 | 101% | –
Cc1ccc(CNC(=O)COc2ccc3c(c2)CCC3)cc1 | 106% | –
CCn1c(SCC(=O)OC)nc2sc3c(c2c1=O)CCC3 | 91.2% | –
Cc1cc(SCC(=O)NCCCN2CCCC2=O)nc2ccccc12 | 108% | –
Cc1cc2c(c(=O)o1)C(c1ccc([N+](=O)[O-])o1)C(C#N)=C(N)O2 (stereo not given) | 106% | –

SMILES | viability | outcome
CC1CN(S(=O)(=O)c2cc(C(=O)NCc3ccncc3)ccc2Cl)CC(C)O1 (stereo not given) | 103% | –
CN(C)c1ccc(NC(=O)Nc2cccc(Cl)c2)cc1 | 84.4% | –
CCN(CC(=O)Nc1ccc(NC(C)=O)cc1)C(=O)C1CCCC1 | 121% | –
COC(=O)C1CCN(c2ccc([N+](=O)[O-])cc2)CC1 | 85.4% | –
C=CCc1c(C)nc2c(C(=O)O)cnn2c1C | 105% | –
CC1(C)CCC(=O)c2ccccc21 | 87.5% | –
O=S(=O)(O)c1cc(O)c2cc(Nc3ccccc3)ccc2c1 | 86% | –
Cn1cc(/C=C/C(=O)N2CCCC(C(=O)c3cccc(C(F)(F)F)c3)C2)cn1 (stereo not given) | 95.5% | –
CC1(C)C2CCC1(C)C(OC(=O)C[n+]1ccccc1)C2 (stereo not given) | 101% | –
CN(C)c1ncc(C2=C(Cl)C(=O)C(N3CCCC3)=C(Cl)C2=O)s1 | 89.6% | –
CN1CCN(S(=O)(=O)Cc2ccc(Cl)cc2)CC1 | 90.8% | –
CN1CCN(C2=C(Cl)C(=O)C(c3cnc(N4CCCCC4)s3)=C(Cl)C2=O)CC1 | 100% | –
O=C1C(Cl)=C(N2CCCCC2)C(=O)C(Cl)=C1c1cnc(N2CCCCC2)s1 | – | inactive
CCn1c(CNC(=O)Cc2ccc(OC)cc2)nnc1SCC(=O)Nc1ccc(C(=O)O)cc1 | 90% | –
Cc1cc(O)c(Oc2cc(C)cc(O)c2O)c(O)c1 | 99.7% | –
Cc1nc(NCc2ccccc2)c2cc[nH]c2n1 | 88.9% | –
COc1ccc2c(c1)n([O-])c1c([n+]2=O)CCC1 | 98.7% | –
CC(C)C(NC(N)=O)C(=O)NC1CCCCC1 (stereo not given) | 86.8% | –
CN(CC(=O)Nc1cccc(F)c1)C(=O)c1cc(-c2ccco2)nc2ccccc12 | 96.6% | –
CCc1ccccc1NNC(=O)CCc1ccccc1 | 90% | –
Cn1cnnc1SCC(=O)Nc1ncc([N+](=O)[O-])s1 | 96.2% | –
C=C(C)C(=O)Nc1cccc(C2=NOC3(C2)C[C@@H](C(N)=O)N(C(=O)CCCCC)C3)c1 (stereo not given in full) | 99.8% | –
